Experimental data from the supplement of paper PMC11732987, “Enantioselective OTUD7B fragment discovery through chemoproteomics screening and high-throughput optimisation” (Communications Chemistry, 2025).

Tests used:
Test in all cases: log2 ratio of Biotin-Ahx-Ub-VS probe labelling (fragment/DMSO); higher = less target engagement (more negative = stronger competition), active = hit call of the paper (q ≤ 0.05, log2 ratio ≤ -1)
Conditions in all cases: compound concentration: 200 uM; treatment time: 3 h
USP34 = USP34 (UniProt Q70CQ2)
Sequence of USP34 (Q70CQ2 whole entry, the tested form may be a part): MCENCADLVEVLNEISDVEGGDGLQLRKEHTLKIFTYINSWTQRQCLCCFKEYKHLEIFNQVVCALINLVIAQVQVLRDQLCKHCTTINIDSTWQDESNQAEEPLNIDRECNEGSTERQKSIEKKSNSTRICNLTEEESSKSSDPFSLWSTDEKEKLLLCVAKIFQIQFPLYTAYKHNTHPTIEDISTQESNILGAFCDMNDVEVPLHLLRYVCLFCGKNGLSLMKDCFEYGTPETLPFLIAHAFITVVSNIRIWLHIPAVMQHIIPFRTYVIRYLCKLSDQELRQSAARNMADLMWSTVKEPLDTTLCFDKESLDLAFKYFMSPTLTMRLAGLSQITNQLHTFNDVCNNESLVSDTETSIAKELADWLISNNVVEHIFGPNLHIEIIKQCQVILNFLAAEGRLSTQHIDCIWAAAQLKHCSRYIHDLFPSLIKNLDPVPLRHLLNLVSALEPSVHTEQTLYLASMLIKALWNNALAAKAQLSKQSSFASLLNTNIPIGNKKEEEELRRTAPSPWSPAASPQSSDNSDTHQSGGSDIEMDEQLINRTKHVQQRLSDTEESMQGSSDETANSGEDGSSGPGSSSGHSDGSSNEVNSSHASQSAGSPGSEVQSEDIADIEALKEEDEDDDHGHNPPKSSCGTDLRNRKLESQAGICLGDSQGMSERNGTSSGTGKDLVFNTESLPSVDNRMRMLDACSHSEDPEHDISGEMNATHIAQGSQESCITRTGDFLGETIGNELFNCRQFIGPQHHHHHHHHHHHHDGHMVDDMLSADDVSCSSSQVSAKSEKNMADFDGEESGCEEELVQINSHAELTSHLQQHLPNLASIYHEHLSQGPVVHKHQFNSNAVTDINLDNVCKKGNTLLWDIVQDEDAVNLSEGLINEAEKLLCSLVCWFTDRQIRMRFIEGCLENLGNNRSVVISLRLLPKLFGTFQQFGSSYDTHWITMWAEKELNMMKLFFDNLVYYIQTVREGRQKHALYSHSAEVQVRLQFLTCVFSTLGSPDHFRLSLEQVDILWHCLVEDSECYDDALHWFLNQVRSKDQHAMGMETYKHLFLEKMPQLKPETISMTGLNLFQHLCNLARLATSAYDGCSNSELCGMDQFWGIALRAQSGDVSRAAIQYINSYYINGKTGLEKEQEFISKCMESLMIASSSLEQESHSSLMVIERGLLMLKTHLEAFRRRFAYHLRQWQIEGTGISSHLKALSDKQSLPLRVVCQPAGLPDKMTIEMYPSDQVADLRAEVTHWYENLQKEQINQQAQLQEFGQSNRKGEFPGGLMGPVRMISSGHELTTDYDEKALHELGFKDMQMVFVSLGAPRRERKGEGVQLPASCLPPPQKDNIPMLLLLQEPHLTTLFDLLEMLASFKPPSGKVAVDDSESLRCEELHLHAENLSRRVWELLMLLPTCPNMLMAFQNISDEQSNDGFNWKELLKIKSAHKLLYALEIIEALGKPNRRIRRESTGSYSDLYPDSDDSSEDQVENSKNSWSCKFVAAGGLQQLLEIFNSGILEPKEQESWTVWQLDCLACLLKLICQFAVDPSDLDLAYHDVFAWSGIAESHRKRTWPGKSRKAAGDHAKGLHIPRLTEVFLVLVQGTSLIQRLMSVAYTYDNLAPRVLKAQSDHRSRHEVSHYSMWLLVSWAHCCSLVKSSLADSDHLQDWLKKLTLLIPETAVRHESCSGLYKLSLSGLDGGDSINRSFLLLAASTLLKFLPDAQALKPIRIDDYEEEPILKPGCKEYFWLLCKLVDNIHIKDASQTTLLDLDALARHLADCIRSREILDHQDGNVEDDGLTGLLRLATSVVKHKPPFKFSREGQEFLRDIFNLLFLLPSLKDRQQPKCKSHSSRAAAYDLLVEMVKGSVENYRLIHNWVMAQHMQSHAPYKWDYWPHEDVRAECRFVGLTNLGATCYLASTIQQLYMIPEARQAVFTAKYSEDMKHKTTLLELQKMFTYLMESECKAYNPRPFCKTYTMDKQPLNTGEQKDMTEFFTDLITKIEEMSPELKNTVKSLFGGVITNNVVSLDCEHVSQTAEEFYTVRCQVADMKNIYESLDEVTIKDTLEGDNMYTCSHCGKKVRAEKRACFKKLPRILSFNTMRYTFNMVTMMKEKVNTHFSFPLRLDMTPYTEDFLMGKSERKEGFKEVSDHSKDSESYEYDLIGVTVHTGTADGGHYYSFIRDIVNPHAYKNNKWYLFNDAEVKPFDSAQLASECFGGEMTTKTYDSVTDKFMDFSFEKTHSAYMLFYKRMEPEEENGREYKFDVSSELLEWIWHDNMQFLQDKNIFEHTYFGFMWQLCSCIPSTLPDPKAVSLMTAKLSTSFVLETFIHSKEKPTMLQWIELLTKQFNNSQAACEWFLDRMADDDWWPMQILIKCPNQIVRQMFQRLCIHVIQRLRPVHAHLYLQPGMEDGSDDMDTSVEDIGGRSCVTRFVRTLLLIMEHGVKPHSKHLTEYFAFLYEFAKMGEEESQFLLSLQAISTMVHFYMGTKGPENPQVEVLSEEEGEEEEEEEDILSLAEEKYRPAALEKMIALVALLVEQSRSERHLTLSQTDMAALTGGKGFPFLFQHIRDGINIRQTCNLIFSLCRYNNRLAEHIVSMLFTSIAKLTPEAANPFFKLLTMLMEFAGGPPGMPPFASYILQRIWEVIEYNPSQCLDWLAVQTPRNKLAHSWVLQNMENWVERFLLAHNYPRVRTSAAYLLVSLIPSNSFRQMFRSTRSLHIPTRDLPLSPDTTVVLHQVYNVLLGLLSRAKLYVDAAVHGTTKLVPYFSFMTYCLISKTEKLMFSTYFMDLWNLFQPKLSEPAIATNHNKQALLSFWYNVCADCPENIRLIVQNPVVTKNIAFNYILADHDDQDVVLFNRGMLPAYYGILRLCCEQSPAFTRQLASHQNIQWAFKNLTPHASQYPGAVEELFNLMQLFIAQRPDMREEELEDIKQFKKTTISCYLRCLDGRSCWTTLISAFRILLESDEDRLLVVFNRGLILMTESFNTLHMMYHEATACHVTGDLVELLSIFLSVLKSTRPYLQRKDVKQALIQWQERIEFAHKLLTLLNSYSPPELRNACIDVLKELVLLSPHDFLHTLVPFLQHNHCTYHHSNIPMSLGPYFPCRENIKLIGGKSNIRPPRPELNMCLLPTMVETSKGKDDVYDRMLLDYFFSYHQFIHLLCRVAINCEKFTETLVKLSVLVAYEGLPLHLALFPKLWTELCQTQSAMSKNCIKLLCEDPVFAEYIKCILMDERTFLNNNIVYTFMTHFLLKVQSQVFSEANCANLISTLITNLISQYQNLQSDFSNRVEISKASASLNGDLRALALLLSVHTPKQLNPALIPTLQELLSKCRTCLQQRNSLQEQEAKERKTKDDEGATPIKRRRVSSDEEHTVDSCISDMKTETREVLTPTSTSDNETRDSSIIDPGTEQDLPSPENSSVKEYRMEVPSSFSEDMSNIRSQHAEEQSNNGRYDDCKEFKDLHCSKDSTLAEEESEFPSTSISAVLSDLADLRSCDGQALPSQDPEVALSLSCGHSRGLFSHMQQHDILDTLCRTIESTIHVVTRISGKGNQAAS
Outline: (§1)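 Each value is an average log2 ratio of fragment to vehicle, tested by unpaired t-test. The underlying Spectronaut label-free quantities were global-median-normalised, and only proteins with ≥2 unique peptides were included. Triplicate HEK293T lysate samples (495 µg) were exposed to fragment at 200 µM or vehicle for 3 h, then to Biotin-Ahx-Ub-VS at 0.5 µM final for 1 h, before NeutrAvidin enrichment of labelled DUBs, LysC and trypsin digestion, and diaPASEF LC-MS/MS.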

USP36 = molecular target: T1, USP36 (UniProt Q9P275)
T1 sequence (whole entry): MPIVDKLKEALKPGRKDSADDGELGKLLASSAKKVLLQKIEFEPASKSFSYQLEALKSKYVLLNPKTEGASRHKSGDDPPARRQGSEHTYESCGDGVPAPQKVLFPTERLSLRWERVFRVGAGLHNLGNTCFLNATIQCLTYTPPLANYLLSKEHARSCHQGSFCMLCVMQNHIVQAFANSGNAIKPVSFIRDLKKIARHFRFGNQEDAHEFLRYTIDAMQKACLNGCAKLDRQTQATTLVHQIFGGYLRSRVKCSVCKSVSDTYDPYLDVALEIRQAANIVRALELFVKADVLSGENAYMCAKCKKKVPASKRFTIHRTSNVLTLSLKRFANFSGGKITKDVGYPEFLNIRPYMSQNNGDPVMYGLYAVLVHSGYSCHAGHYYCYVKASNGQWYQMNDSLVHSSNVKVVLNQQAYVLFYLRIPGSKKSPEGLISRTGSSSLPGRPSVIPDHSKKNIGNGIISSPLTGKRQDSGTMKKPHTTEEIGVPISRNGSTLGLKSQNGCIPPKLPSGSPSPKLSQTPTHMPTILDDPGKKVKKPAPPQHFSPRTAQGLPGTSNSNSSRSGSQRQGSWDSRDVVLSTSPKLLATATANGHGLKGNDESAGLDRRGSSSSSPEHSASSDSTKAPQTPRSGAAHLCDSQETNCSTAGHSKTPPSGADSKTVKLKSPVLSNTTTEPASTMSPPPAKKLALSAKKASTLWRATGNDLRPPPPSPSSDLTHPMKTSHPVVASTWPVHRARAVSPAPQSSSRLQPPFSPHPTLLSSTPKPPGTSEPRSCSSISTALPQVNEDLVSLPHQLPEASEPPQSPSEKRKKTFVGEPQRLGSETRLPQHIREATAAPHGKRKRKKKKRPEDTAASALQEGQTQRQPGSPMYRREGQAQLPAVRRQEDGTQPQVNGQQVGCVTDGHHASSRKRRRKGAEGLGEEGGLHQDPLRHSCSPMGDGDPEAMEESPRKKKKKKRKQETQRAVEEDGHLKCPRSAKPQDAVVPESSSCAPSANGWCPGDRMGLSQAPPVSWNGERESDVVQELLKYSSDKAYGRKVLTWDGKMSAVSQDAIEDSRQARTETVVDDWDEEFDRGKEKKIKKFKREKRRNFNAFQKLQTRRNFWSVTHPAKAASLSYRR
Outline: as §1

USP38 = molecular target: T2, USP38 (UniProt Q8NB14)
T2 sequence (whole entry): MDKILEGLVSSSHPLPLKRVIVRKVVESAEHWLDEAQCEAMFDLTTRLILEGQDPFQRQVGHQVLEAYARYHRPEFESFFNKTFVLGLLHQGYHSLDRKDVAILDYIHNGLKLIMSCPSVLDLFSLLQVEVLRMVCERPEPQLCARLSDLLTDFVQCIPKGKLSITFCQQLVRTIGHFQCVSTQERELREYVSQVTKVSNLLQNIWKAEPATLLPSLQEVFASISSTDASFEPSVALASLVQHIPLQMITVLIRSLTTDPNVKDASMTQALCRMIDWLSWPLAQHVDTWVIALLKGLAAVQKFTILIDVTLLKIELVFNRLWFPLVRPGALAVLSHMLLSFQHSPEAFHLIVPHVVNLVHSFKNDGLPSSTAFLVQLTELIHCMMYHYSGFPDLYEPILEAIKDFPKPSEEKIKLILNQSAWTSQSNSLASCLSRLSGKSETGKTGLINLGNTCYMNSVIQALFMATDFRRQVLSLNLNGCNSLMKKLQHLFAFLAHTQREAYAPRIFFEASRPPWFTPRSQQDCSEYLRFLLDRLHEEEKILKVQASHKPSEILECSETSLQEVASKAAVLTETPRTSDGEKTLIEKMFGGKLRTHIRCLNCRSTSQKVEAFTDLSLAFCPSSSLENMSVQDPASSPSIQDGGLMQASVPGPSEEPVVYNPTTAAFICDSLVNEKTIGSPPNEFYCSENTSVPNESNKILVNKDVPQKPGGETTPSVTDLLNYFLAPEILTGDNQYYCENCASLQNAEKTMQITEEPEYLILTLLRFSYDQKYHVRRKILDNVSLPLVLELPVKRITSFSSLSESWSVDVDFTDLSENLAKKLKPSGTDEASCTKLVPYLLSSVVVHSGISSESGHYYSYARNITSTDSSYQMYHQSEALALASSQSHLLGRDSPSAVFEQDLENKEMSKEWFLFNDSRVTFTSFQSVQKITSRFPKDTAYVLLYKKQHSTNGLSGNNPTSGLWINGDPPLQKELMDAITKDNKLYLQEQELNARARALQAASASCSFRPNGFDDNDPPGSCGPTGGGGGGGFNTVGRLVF
Outline: as §1

USP39 = molecular target: T3, USP39 (UniProt Q53GS9)
T3 sequence (whole entry): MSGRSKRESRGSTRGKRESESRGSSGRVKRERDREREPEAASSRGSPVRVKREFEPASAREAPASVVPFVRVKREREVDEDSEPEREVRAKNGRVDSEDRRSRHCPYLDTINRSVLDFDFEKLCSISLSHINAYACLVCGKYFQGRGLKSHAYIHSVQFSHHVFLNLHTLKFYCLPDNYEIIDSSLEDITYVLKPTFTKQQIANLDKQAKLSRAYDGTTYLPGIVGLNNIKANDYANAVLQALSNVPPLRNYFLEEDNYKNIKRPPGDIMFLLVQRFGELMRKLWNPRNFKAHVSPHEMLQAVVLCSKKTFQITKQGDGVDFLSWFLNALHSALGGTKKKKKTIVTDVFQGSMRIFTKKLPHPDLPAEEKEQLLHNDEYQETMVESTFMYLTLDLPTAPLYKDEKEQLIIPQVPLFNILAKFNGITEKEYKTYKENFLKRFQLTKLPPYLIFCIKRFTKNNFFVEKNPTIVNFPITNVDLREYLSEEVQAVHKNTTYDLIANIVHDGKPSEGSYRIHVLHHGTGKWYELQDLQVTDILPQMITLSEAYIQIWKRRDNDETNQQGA
Outline: as §1

USP4 = molecular target: T4, USP4 (UniProt Q13107)
T4 sequence (whole entry): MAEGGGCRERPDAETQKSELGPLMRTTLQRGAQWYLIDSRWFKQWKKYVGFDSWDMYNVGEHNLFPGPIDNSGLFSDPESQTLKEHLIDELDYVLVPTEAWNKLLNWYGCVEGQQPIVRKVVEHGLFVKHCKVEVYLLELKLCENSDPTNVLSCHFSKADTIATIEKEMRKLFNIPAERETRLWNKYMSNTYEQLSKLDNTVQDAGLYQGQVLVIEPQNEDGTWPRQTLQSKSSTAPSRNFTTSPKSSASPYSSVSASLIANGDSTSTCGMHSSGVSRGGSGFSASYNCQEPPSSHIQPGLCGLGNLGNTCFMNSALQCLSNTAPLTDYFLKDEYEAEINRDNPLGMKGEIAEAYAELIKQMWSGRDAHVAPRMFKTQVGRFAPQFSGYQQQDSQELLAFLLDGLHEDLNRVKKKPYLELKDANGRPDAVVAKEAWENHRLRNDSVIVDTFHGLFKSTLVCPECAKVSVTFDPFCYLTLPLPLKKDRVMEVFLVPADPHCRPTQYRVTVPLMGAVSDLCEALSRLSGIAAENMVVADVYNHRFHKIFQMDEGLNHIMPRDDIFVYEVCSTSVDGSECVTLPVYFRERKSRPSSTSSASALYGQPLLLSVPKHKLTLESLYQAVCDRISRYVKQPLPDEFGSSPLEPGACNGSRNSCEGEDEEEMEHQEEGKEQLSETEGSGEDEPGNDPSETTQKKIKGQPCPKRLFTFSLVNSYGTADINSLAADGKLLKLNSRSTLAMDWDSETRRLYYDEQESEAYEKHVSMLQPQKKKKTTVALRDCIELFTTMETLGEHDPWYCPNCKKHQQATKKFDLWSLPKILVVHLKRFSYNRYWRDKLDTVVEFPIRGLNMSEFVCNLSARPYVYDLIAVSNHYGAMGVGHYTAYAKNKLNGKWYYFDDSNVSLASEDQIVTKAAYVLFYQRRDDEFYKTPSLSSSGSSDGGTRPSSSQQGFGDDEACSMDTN
Outline: as §1

Measured: log2 ratio of Biotin-Ahx-Ub-VS probe labelling

Cc1cc(C2CCCN2C(=O)CCl)nn1C.Cl (stereo not given)
inactive: USP34 -0.179 | USP36 -0.0531 | USP38 -0.227 | USP39 -0.281 | USP4 -0.154
